Drawing on PubChem BioAssay (EPA / NIEHS), this text covers outcome and AC50 for four compounds.

Inconclusive results are not listed. Active and inactive are the calls of the source. The calls were made as follows, unless noted: active = hit-call score of the fitted dose curve at least 0.9, where 1 is the maximum; inconclusive = response in the unintended direction; inactive = score below 0.9.

A short description of assay [1]: TOX21_p53_BLA_p2_viability: Viability Assessment in the Tox21 HCT-116 p53 Agonism Beta-lactamase Assay, Phase 2 (AID 2283591).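 Also: compound exposure lasted 16 h at 37 °C; actives lower the ATP signal meaning cytotoxicity.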 The gist of the method: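 HCT116 p53-bla cells, 4000/well, dosed after 5 h plating (217-fold dilution of DMSO stocks) and incubated 16 h at 37C. Viability taken as cellular ATP by CellTiter-Glo luminescence after 30 min RT; signal loss marks cytotoxicity.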

For assay [2], the target named is Cellular tumor antigen p53 (Homo sapiens) (UniProt P04637). The assay is described as follows: TOX21_p53_BLA_p2_ratio: Tox21 HCT-116 p53 Agonism Beta-lactamase Assay, Ratio, Phase 2 (AID 2283592). The method in brief: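 Ratio endpoint: beta-lactamase cleavage of CCF4-AM, blue (460 nm) over green (530 nm). HCT116 reporter line; 16 h treatment, 37C; substrate 2 h RT.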

Assay [3] is described as follows: TOX21_p53_BLA_p3_viability: Viability Assessment in the Tox21 HCT-116 p53 Agonism Beta-lactamase Assay, Phase 3 (AID 2283593).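 Also: cells exposed to compound for 16 h before reading.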 The gist of the method: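 HCT116 cells, 4000/well, dosed 5 h after plating by pin transfer (217-fold dilution from DMSO stock) and incubated 16 h at 37C, 5% CO2. Viability read as ATP luminescence with CellTiter-Glo after 30 min at room temperature.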

Assay [4] addresses Cellular tumor antigen p53 (Homo sapiens) (UniProt P04637). The assay is described as follows: TOX21_p53_BLA_p3_ratio: Tox21 HCT-116 p53 Agonism Beta-lactamase Assay, Ratio, Phase 3 (AID 2283596). The method in brief:
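Cells were seeded at 4000/well, rested 5 h at 37C, then dosed with DMSO compound solutions (217-fold dilution) for 16 h. CCF4-AM substrate was loaded for 2 h at room temperature, and the 460/530 nm emission ratio was fitted for gain of signal versus DMSO.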

A short description of assay [5]: TOX21_p53_BLA_p4_viability: Viability Assessment in the Tox21 HCT-116 p53 Agonism Beta-lactamase Assay, Phase 4 (AID 2283597).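 Also: hits lower the luminescence signal meaning cytotoxicity.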 The method in brief:
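Cytotoxicity was inferred from loss of CellTiter-Glo luminescence. HCT116 cells had been dosed with compounds after 5 h plating, incubated 16 h at 37C and 5% CO2, and exposed to the CCF4-AM substrate for 2 h.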

The target in assay [6] is Cellular tumor antigen p53 (Homo sapiens) (UniProt P04637). As to the kind of experiment: TOX21_p53_BLA_p5_ratio: Tox21 HCT-116 p53 Agonism Beta-lactamase Assay, Ratio, Phase 5 (AID 2283599). The method in brief: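 HCT-116 p53-bla cells (4000/well) plated 5 h, dosed with compound (217-fold DMSO dilution) for 16 h at 37 C; CCF4-AM substrate 2 h at room temperature. Activity is the 460/530 nm emission ratio (405 nm excitation), fitted in gain-of-signal direction versus DMSO.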

Assay [7] shares this target. As to the kind of experiment: TOX21_p53_BLA_p4_ratio: Tox21 HCT-116 p53 Agonism Beta-lactamase Assay, Ratio, Phase 4 (AID 2283601). The method in brief:
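HCT-116 p53 beta-lactamase reporter cells (4000/well) preincubated 5 h, then compound (217-fold dilution of DMSO stock) for 16 h at 37C. CCF4-AM substrate added 2 h at room temperature; 460/530 nm emission ratio fitted upward versus DMSO.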

Assay [8] is described as follows: TOX21_p53_BLA_p5_viability: Viability Assessment in the Tox21 HCT-116 p53 Agonism Beta-lactamase Assay, Phase 5 (AID 2283600). The gist of the method: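 Luciferase-coupled ATP quantitation of cells treated for 16 h (37C, 5% CO2) with test chemicals delivered in DMSO via a 217-fold dilution; 4000 cells/well; reagent incubated 30 min at room temperature before luminescence reading.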

Assay [9] can be described thus: CCTE_Deisenroth_H295R-HTRF_384WELL_ESTRADIOL: CCTE's H295R-HTRF Assay Evaluation of Estradiol Concentration, Deisenroth Lab (AID 2284361; active = hit-call score of the fitted dose curve at least 0.9, where 1 is the maximum; inactive = score below 0.9). The settings on record: actives raise or lower the signal. The method in brief:
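Estradiol secreted into medium by H295R adrenocortical cells, quantified by HTRF after 48 h dosing over a nine-point 0.001 - 100 uM final range; gain or loss versus DMSO. Parallel ATP-luminescence viability readout; n=5 experiments.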

The nature of assay [10]: CCTE_Deisenroth_H295R-HTRF_384WELL_TESTOSTERONE: CCTE's H295R-HTRF Assay Evaluation of Testosterone Concentration, Deisenroth Lab (AID 2284373; active = hit-call score of the fitted dose curve at least 0.9, where 1 is the maximum; inactive = score below 0.9). The following applies: actives raise or lower the signal. The gist of the method: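 Testosterone secreted into medium was quantified by direct HTRF immunoassay after a 48 h treatment of H295R adrenocortical cells (nine concentrations, 0.001–100 uM final). Gain or loss fitted relative to DMSO; CellTiter-Glo viability read on same plates.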

Assay [11] is described as follows: CCTE_Deisenroth_H295R-HTRF_384WELL_CTOX: Cytotoxicity Assessment in CCTE's H295R-HTRF Assay, Deisenroth Lab (AID 2284380). The gist of the method: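 Luminescent ATP viability readout (CellTiter-Glo 2.0), multiplexed on plates used for hormone sampling, after 48 h chemical exposure. Human H295R cells; final concentrations 0.001–100 uM in nine steps, technical triplicates, five experiments; DMSO baseline.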
(TR-FRET usually uses a lanthanide donor and a delayed reading to cut background.)

Another assay deals with THRA (gene 7067) (UniProt P10827). As to the kind of experiment: TOX21_TRA_COA_Antagonist_Followup_ratio: Tox21 Thyroid Hormone Receptor alpha Antagonism through Coactivator Recruitment Follow-Up Assay, Ratio (AID 2283953). The gist of the method: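 We measured antagonism of T3-type coactivator recruitment using a TR-FRET ratio (emission 520 and 495 nm) between a Tb-labelled anti-GST antibody on TRα LBD (2.5 nM) and SRC-2 peptide (200 nM). Activity was scaled between DMSO and T3 wells.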

A short description of assay [12]: TOX21_TRB_BLA_Antagonist_Followup_viability: Viability Assessment in the Tox21 Thyroid Hormone Receptor beta Antagonism Beta-lactamase (BLA) Follow-Up Assay (AID 2283961). The method in brief: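 HEK293T cells stably expressing GAL4-DBD/human TRβ-LBD with UAS-bla reporter, 3,000 cells/well in phenol red-free DMEM, 2% charcoal-stripped FBS. Compounds at 11 concentrations in triplicate, 18 h at 37C/5% CO2; viability by CellTiter-Glo luminescence after 30 min at room temperature.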

For the next assay, the target named is THRB (gene 7068) (UniProt P10828). As to the kind of experiment: TOX21_TRB_COA_Antagonist_Followup_ratio: Tox21 Thyroid Hormone Receptor beta Antagonism through Coactivator Recruitment Follow-Up Assay, Ratio (AID 2283967). The gist of the method: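 GST-TRb LBD 5.0 nM + 0.10% BSA, compound added; fluorescein-SRC-2 peptide 200 nM, Tb-anti-GST Ab 2 nM. TR-FRET, ex 340 / em 520:495 ratio. Norm: DMSO 0%, T3 100%.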

The target of assay [13] is Retinoic acid receptor RXR-alpha (Homo sapiens) (UniProt P19793). The assay is described as follows: TOX21_TR_RXR_BLA_Antagonist_Followup_ratio: Tox21 Thyroid Hormone Receptor beta Retinoid X Receptor alpha (RXRa) Antagonism Beta-lactamase (BLA) Follow-Up Assay, Ratio (AID 2283972). The method in brief:
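RXRa-UAS-bla HEK293T cells in phenol red-free DMEM with 2% charcoal-stripped FBS; compounds at 11 concentrations in triplicate, 16 h at 37C. LiveBLAzer FRET-B/CCF4-AM substrate 2 h at room temperature; read as 460:530 nm ratio versus DMSO.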

Cellular tumor antigen p53 (Homo sapiens), sequence (P04637 whole entry, looked up): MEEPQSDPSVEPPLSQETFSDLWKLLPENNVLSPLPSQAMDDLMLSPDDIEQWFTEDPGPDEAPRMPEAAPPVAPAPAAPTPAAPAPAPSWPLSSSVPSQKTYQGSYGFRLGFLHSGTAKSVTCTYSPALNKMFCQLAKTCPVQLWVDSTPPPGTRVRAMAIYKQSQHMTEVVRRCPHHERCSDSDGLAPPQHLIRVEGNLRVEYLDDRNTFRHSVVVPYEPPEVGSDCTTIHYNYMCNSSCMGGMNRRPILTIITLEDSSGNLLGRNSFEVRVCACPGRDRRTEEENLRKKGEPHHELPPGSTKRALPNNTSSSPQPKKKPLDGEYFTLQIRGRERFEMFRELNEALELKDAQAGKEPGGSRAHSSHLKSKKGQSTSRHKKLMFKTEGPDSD
THRB (gene 7068), sequence (P10828 whole entry, looked up, the tested form may be a part): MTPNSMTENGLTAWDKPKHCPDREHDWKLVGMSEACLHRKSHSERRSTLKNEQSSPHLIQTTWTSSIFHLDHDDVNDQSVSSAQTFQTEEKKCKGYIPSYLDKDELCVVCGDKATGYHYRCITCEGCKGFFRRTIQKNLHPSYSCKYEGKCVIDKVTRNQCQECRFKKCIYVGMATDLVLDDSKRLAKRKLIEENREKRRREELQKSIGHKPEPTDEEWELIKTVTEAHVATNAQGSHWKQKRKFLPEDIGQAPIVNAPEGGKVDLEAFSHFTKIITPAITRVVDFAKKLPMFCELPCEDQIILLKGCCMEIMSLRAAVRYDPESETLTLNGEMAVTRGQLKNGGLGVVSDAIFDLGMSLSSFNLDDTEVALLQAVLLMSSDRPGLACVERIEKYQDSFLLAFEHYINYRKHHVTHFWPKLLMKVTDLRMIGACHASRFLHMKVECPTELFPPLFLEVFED
Retinoic acid receptor RXR-alpha (Homo sapiens), sequence (P19793 whole entry, looked up): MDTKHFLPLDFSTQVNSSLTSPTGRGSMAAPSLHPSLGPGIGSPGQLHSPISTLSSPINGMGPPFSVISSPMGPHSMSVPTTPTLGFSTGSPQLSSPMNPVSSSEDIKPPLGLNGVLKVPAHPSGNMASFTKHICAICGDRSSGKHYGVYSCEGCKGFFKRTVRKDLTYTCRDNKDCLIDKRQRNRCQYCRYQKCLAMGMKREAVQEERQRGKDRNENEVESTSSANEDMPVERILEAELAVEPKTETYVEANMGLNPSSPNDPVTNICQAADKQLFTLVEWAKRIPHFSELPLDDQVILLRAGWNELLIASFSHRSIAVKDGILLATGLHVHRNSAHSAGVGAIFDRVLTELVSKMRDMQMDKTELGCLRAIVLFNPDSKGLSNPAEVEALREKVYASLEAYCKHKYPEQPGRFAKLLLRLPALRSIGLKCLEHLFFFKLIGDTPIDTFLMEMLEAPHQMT
THRA (gene 7067), sequence (P10827 whole entry, looked up, the tested form may be a part): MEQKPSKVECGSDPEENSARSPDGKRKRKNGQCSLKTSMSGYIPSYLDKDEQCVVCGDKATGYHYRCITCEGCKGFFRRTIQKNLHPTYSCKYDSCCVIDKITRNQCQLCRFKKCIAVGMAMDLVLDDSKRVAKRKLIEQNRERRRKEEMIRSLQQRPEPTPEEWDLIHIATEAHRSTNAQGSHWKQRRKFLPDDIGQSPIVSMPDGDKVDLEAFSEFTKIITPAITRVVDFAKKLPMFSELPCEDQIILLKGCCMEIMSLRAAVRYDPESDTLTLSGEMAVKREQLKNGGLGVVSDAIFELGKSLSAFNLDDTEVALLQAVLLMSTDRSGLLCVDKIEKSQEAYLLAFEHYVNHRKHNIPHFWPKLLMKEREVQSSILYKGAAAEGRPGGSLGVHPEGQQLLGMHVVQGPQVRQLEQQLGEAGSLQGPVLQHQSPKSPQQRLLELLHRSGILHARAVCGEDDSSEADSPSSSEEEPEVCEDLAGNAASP

Take `Cc1ccccc1-n1c(C)nc2ccccc2c1=O`: the call in assay [1], in assay [2], in assay [3], in assay [4], in assay [5] and in [6] was inactive. Besides, the outcome in [7] was inactive.
Consider `CC(C)CC(C)N` (configuration not stated), for which the compound was classed as inactive in [1], in [2], in assay [3], in assay [4], in assay [5] and in [6]. Further, in [7], the result was inactive.
For `C[C@@H]1CC[C@@]2(OC1)O[C@H]1[C@@H](O)[C@H]3[C@@H]4CC[C@H]5C[C@@H](O[C@@H]6O[C@H](CO)[C@H](O[C@@H]7O[C@H](CO)[C@@H](O)[C@H](O[C@@H]8OC[C@@H](O)[C@H](O)[C@H]8O)[C@H]7O[C@@H]7O[C@H](CO)[C@@H](O)[C@H](O[C@@H]8O[C@H](CO)[C@@H](O)[C@H](O)[C@H]8O)[C@H]7O)[C@H](O)[C@H]6O)[C@H](O)C[C@]5(C)[C@H]4CC[C@]3(C)[C@H]1[C@@H]2C`, the AC50 was 19 µM (active) in assay [1]; 39.1 µM (active) in assay [2]; 48.5 µM (active) in assay [3]; 81.5 µM (active) in assay [4]; 18.7 µM (active) in assay [5]; 69.7 µM (active) in assay [6]. Moreover, the AC50 in [8] was 33.3 µM (active); in assay [7] it was 76.9 µM (active); in [9], 88.2 µM (active); in assay [10], 2.93 µM (active); in [11] it was 6.26 µM (active).
Turning to `O=c1oc2ccccc2c(O)c1Cc1c(O)c2ccccc2oc1=O`, the AC50 in [1] was 8.02 µM (active); in [2], 6.79 µM (active); in [3], 0.819 µM (active); in [4] it was 1.07 µM (active); in [5], 3.3 µM (active); in assay [6], 3.93 µM (active). Also, the AC50 in assay [7] is 3.95 µM (active). The call (in assay [8]; with THRA (gene 7067); in assay [12]; with THRB (gene 7068); in assay [13]) was inactive.

As usually defined, the AC50 is the midpoint of the concentration-response curve, whichever way the signal moves.
